Reference: PubChem BioAssay AID1159580 (chemical genetic matrix, 2015)
Among all 5,500 compounds or so, about 2,000 (36%) were called active. Roughly 18% stayed inconclusive and do not appear here. Rule as the data show it: active = normalized growth mostly below about 0.91 (no sharp cut-off); inconclusive = no clear call, values can overlap the other calls; inactive = mostly above about 0.92. The list shows a part of the results.

Experiment: chemical genetic growth profiling, strain panel (AID 1159580);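 also: tested at 20 µM; growth read once vehicle control cultures reached saturation at 30 °C; 1 = growth at the plate median or of vehicle wells; lower values mean less growth of the strain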
Details: S. cerevisiae deletion strains, growth OD
[1] = locus YDL101C, strain DUN1, active compounds read low
[2] = locus YJL095W, strain BCK1, active compounds read low
[3] = locus YOR061W, strain CKA2, active compounds read low

Measured: normalized growth

C=CC(C)(C)c1c2c(c(O)c3c(=O)c4ccc(O)c(O)c4oc13)C=CC(C)(C)O2
active: locus YDL035C, strain GPR1, active compounds read low 0.601 | locus YDL074C, strain BRE1, active compounds read low 0.615 | locus YDL192W, strain arf1, active compounds read low 0.829 | locus YDR150W, strain NUM1, active compounds read low 0.78 | locus YDR162C, strain NBP2, active compounds read low 0.444 | locus YDR318W, strain mcm21, active compounds read low 0.886 | locus YDR388W, active compounds read low 0.918 | locus YER155C, strain BEM2, active compounds read low 0.817 | locus YER167W, strain BCK2, active compounds read low 0.871 | locus YGL086W, strain mad1, active compounds read low 0.794 | locus YGL248W, strain PDE1, active compounds read low 0.847 | locus YGR135W, strain pre9, active compounds read low 0.891 | locus YHR129C, strain ARP1, active compounds read low 0.726 | locus YHR200W, strain rpn10, active compounds read low 0.894 | locus YIL066C, strain RNR3, active compounds read low 0.413 | locus YIL073C, strain SPO22, active compounds read low 0.424 | [2] 0.767 | locus YJL187C, strain SWE1 (second series), active compounds read low 0.81 | locus YKR001C, strain vps1, active compounds read low 0.783 | locus YLR039C, strain RIC1, active compounds read low 0.581 | locus YLR058C, strain SHM2, active compounds read low 0.867 | locus YLR262C, strain YPT6, active compounds read low 0.544 | locus YLR268W, strain sec22, active compounds read low 0.812 | locus YLR330W, strain CHS5, active compounds read low 0.9 | locus YLR342W, strain FKS1 (second series), active compounds read low 0.4 | locus YLR371W, strain rom2, active compounds read low 0.799 | locus YLR418C, strain cdc73, active compounds read low 0.51 | locus YML016C, strain PPZ1, active compounds read low 0.873 | locus YMR223W, strain ubp8, active compounds read low 0.891 | locus YMR307W, strain GAS1, active compounds read low 0.428 | locus YNL067W, strain RPL9B, active compounds read low 0.843 | locus YNL233W, strain BNI4, active compounds read low 0.582 | locus YNL307C, strain MCK1, active compounds read low 0.799 | locus YOL006C, strain TOP1, active compounds read low 0.275 | [3] 0.78 | locus YOR069W, strain VPS5, active compounds read low 0.873 | locus YOR184W, strain ser1, active compounds read low 0.76 | locus YPL055C, strain LGE1, active compounds read low 0.451 | locus YPR163C, strain tif3, active compounds read low 0.796 | locus YPR167C, strain met16, active compounds read low 0.916 | strain wtn01, active compounds read low 0.839
inactive: locus YBR021W, strain FUR4, active compounds read low 0.893 | locus YBR229C, strain ROT2, active compounds read low 1 | locus YCL029C, strain bik1, active compounds read low 0.992 | [1] 0.929 | locus YDL185W, strain tfp1, active compounds read low 0.996 | locus YDR101C, strain arx1, active compounds read low 0.973 | locus YDR502C, strain sam2, active compounds read low 0.948 | locus YER110C, active compounds read low 1 | locus YGL078C, strain dbp3, active compounds read low 0.975 | locus YGR252W, strain gcn5, active compounds read low 0.823 | locus YHR079C, strain IRE1 (second series), active compounds read low 1 | locus YHR094C, strain hxt1, active compounds read low 1.01 | locus YIL125W, strain kgd1, active compounds read low 0.984 | locus YIR030C, strain dcg1, active compounds read low 1 | locus YJL134W, strain LCB3, active compounds read low 0.987 | locus YJL168C, strain set2, active compounds read low 0.99 | locus YKL009W, strain mrt4, active compounds read low 0.938 | locus YKL068W, active compounds read low 0.996 | locus YKL085W, strain MDH1 (second series), active compounds read low 0.978 | locus YKL085W, strain MDH1, active compounds read low 0.978 | locus YLR102C, strain apc9, active compounds read low 1.01 | locus YML032C, strain rad52, active compounds read low 0.954 | locus YML124C, strain tub3, active compounds read low 1.02 | locus YMR078C, strain ctf18, active compounds read low 0.984 | locus YMR263W, strain SAP30, active compounds read low 0.92 | locus YNL250W, strain rad50, active compounds read low 1.03 | locus YNL271C, strain bni1, active compounds read low 0.992 | locus YNL298W, strain CLA4, active compounds read low 1 | locus YNR052C, strain pop2, active compounds read low 0.93 | locus YOL012C, strain htz1 0.242 | locus YOL147C, strain pex11, active compounds read low 0.943 | locus YOR136W, strain idh2, active compounds read low 0.97 | locus YOR144C, strain elg1, active compounds read low 0.983 | locus YOR316C, strain cot1, active compounds read low 0.986 | locus YPL241C, strain CIN2, active compounds read low 0.952 | locus YPR119W, strain clb2, active compounds read low 1.01 | locus YPR141C, strain kar3, active compounds read low 1

NC(N)=Nc1nc(-c2cc(Cl)sc2Cl)cs1
active: locus YHR030C, strain SLT2, active compounds read low 0.821 | locus YLR113W, strain HOG1, active compounds read low 0.757
inactive: locus YAR019C, strain CDC15, active compounds read low 0.994 | locus YBL105C, strain PKC1, active compounds read low 0.998 | locus YBR135W, strain CKS1, active compounds read low 0.987 | locus YBR136W, strain MEC1, active compounds read low 0.99 | locus YBR160W, strain CDC28, active compounds read low 0.99 | locus YDL017W, strain CDC7, active compounds read low 0.993 | locus YDL028C, strain MPS1, active compounds read low 0.985 | [1] 0.966 | locus YDL108W, strain KIN28, active compounds read low 0.988 | locus YDL132W, strain cdc53, active compounds read low 0.979 | locus YDL214C, strain PRR2, active compounds read low 0.934 | locus YDR052C, strain DBF4, active compounds read low 0.99 | locus YDR054C, strain cdc34, active compounds read low 0.973 | locus YDR226W, strain ADK1, active compounds read low 0.974 | locus YDR477W, strain SNF1, active compounds read low 0.944 | locus YER123W, strain YCK3, active compounds read low 0.862 | locus YER133W, strain GLC7, active compounds read low 0.905 | locus YFL009W, strain cdc4, active compounds read low 0.983 | locus YFL029C, strain CAK1, active compounds read low 0.988 | locus YFR003C, strain YPI1, active compounds read low 0.986 | locus YFR019W, strain FAB1, active compounds read low 0.947 | locus YFR028C, strain CDC14, active compounds read low 0.982 | locus YGR040W, strain KSS1, active compounds read low 0.942 | locus YGR052W, strain FMP48, active compounds read low 0.935 | locus YGR092W, strain DBF2, active compounds read low 0.945 | locus YHR079C, strain IRE1, active compounds read low 0.897 | locus YHR082C, strain KSP1, active compounds read low 1 | locus YHR205W, strain SCH9, active compounds read low 0.904 | locus YIL147C, strain SLN1, active compounds read low 0.987 | [2] 0.826 | locus YJL128C, strain PBS2, active compounds read low 0.922 | locus YJL157C, strain FAR1, active compounds read low 0.932 | locus YJR016C, strain ILV3, active compounds read low 0.997 | locus YJR066W, strain TOR1 (second series), active compounds read low 0.886 | locus YJR066W, strain TOR1, active compounds read low 0.997 | locus YKL048C, strain ELM1, active compounds read low 0.947 | locus YKL067W, strain YNK1, active compounds read low 0.932 | locus YKL101W, strain HSL1, active compounds read low 0.93 | locus YKL193C, strain SDS22, active compounds read low 0.985 | locus YKL203C, strain TOR2, active compounds read low 0.988 | locus YLR133W, strain CKI1, active compounds read low 0.958 | locus YLR403W, strain SFP1, active compounds read low 0.962 | locus YML070W, strain DAK1, active compounds read low 0.901 | locus YMR001C, strain CDC5, active compounds read low 0.993 | locus YMR205C, strain PFK2 (second series), active compounds read low 0.948 | locus YMR277W, strain FCP1, active compounds read low 0.985 | locus YNL006W, strain LST8, active compounds read low 0.984 | locus YNL020C, strain ARK1, active compounds read low 0.96 | locus YNL161W, strain CBK1, active compounds read low 0.989 | locus YNL183C, strain NPR1, active compounds read low 0.988 | locus YNL207W, strain RIO2, active compounds read low 0.989 | locus YNL222W, strain SSU72, active compounds read low 0.99 | locus YNL307C, strain MCK1 (second series), active compounds read low 0.927 | locus YOL078W, strain AVO1, active compounds read low 0.986 | locus YOL136C, strain PFK27, active compounds read low 0.91 | [3] 0.983 | locus YOR119C, strain RIO1, active compounds read low 0.981 | locus YOR231W, strain MKK1, active compounds read low 0.935 | locus YOR329C, strain SCD5, active compounds read low 0.995 | locus YPL031C, strain PHO85, active compounds read low 0.93 | locus YPL153C, strain RAD53, active compounds read low 0.921 | locus YPL204W, strain HRR25, active compounds read low 0.921 | locus YPL209C, strain IPL1, active compounds read low 0.99 | locus YPL256C, strain CLN2, active compounds read low 0.89 | locus YPR025C, strain CCL1, active compounds read low 0.992 | locus YPR106W, strain ISR1, active compounds read low 0.985 | locus YPR111W, strain DBF20, active compounds read low 0.974 | strain NNK1, active compounds read low 0.971 | strain TSCII, active compounds read low 0.985
